Inconclusive results are not listed. Calls of active or inactive are those of the source. Unless noted, the call rests on the fitted dose curve.
Columns and labels:
[1] = qHTS for Inhibitors of the Functional Ribonucleoprotein Complex (vRNP) of Lassa (LASV) Arenavirus: LASV Primary Screen - GLuc reporter signal (AID 1347082; calls by dose curve; tested in HEK293 reporter line; further: nearly all actives have a fitted effect of over 60% in size)
[2] = qHTS for Inhibitors of the Functional Ribonucleoprotein Complex (vRNP) of Lassa (LASV) Arenavirus: Viability assay - alamar blue signal for LASV Primary Screen (AID 1347083; calls by dose curve; tested in HEK293 reporter line; further: nearly all actives have a fitted effect of over 80% in size)
[3] = qHTS for Inhibitors of the Functional Ribonucleoprotein Complex (vRNP) of Lymphocytic Choriomeningitis Arenaviruses (LCMV): Viability assay - alamar blue signal for LCMV Primary Screen (AID 1347085; calls by dose curve; tested in HEK293 reporter line; further: nearly all actives have a fitted effect of over 80% in size)
[4] = target: Nucleoprotein (Lymphocytic choriomeningitis virus (strain Armstrong)) (UniProt P09992); assay: qHTS for Inhibitors of the Functional Ribonucleoprotein Complex (vRNP) of Lymphocytic Choriomeningitis Arenaviruses (LCMV): LCMV Primary Screen - GLuc reporter signal (AID 1347086); further: nearly all actives have a fitted effect of over 70% in size
Chain of Nucleoprotein (Lymphocytic choriomeningitis virus (strain Armstrong)) (P09992 whole entry, looked up): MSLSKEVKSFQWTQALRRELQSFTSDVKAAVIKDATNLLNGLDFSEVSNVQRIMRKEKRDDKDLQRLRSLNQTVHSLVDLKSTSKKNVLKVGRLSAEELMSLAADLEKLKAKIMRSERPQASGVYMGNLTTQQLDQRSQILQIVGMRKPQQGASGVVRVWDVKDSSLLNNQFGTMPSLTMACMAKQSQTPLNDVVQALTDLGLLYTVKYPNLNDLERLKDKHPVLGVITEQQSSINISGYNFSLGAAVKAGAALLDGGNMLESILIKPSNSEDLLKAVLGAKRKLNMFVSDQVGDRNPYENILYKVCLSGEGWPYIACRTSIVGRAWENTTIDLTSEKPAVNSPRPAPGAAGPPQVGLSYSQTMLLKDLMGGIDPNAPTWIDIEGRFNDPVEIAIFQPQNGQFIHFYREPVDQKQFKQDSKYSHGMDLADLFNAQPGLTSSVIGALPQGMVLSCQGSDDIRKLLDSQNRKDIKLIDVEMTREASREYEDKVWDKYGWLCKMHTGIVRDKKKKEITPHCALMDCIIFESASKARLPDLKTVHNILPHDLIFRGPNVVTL

Measured: Potency
Further: series mostly up to about 57 µM.

COc1cc(OC)cc(OC)c1
inactive: [1] | [2] | [3] | [4]

CCOc1c(N2CCOCC2)cnn(C)c1=O
inactive: [1] | [2] | [3] | [4]

NC(=O)C1(N2CCCCC2)CCN(CCCC(=O)c2ccc(F)cc2)CC1
inactive: [1] | [2] | [3] | [4]

O=C(O)CNC(=O)c1ccccc1I
inactive: [1] | [2] | [3] | [4]

CCN1CCCC(OC(=O)C(c2ccccc2)c2ccccc2)C1 (stereo not given)
inactive: [1] | [2] | [3] | [4]

CCOC(=O)c1c(N)sc2c1CCN(Cc1ccccc1)C2
inactive: [1] | [2] | [3] | [4]

COc1cccc(CCc2ccccc2OCC(CN(C)C)OC(=O)CCC(=O)O)c1 (stereo not given)
inactive: [1] | [2] | [3] | [4]

CC(C)(C)C(=O)C(Oc1ccc(Cl)cc1)n1ccnc1 (stereo not given)
inactive: [1] | [2] | [3] | [4]

C[C@@H]1C[C@H]2[C@@H]3C[C@H](F)C4=CC(=O)C(Cl)=C[C@]4(C)[C@@]3(F)[C@@H](O)C[C@]2(C)[C@@]1(O)C(=O)CO
inactive: [1] | [2] | [3] | [4]

COc1ccc(CN(CCN(C)C)c2ncccn2)cc1
inactive: [1] | [2] | [3] | [4]

CCCOc1ccccc1-c1nc2n[nH]nc2c(=O)[nH]1
inactive: [1] | [2] | [3] | [4]

O=C(NC1CCN(CCc2c[nH]c3ccccc23)CC1)c1ccccc1
inactive: [1] | [2] | [3] | [4]

Cc1ccc(/C(=C\CN2CCCC2)c2ccccn2)cc1
inactive: [1] | [2] | [3] | [4]

O=Cc1ccccc1C=O
inactive: [1] | [2] | [3] | [4]

CCC(=O)Nc1ccc(O)cc1
inactive: [1] | [2] | [3] | [4]

CN(C)CC[C@@H](c1ccc(Cl)cc1)c1ccccn1
inactive: [1] | [2] | [3] | [4]

CNC(=O)c1c(I)c(NC(=O)CCCCC(=O)Nc2c(I)c(C(=O)O)c(I)c(C(=O)NC)c2I)c(I)c(C(=O)O)c1I
inactive: [1] | [2] | [3] | [4]

O=C(OCc1ccccc1)c1ccc(O)cc1
inactive: [1] | [2] | [3] | [4]

CCN(CCCc1ccccc1)CCCc1ccccc1
inactive: [1] | [2] | [3] | [4]

CN1CCCN(C(c2ccccc2)c2ccc(Cl)cc2)CC1 (stereo not given)
inactive: [1] | [2] | [3] | [4]

CN(C)[C@@H]1C(=O)C(C(=O)NCN2CCCC2)=C(O)[C@@]2(O)C(=O)C3=C(O)c4c(O)cccc4[C@@](C)(O)C3C[C@@H]12 (stereo not given in full)
inactive: [1] | [2] | [3] | [4]

CC[N+](CC)(CC)CCOC(=O)C(C1CCCC1)C1CCCC1
inactive: [1] | [2] | [3] | [4]

CC(C)NCC(O)COc1ccc(COCCOC(C)C)cc1 (stereo not given)
inactive: [1] | [2] | [3] | [4]

CCOC(=O)C(C#N)=C(c1ccccc1)c1ccccc1
inactive: [1] | [2] | [3] | [4]

c1ccc2c(c1)CCc1ccccc1N2
inactive: [1] | [2] | [3] | [4]

CCn1cc(C(=O)O)c(=O)c2cc(F)c(N3CCN(C)CC3)cc21
inactive: [1] | [2] | [3] | [4]

Cc1[nH]c(=O)c(C#N)cc1-c1ccc2nccn2c1
inactive: [1] | [2] | [3] | [4]

CO[C@]1(NC(=O)CSC(F)F)C(=O)N2C(C(=O)O)=C(CSc3nnnn3CCO)CO[C@H]21
inactive: [1] | [2] | [3] | [4]

CC(C)(C)NCC(O)COc1cccc2c1CCC(=O)N2 (stereo not given)
inactive: [1] | [2] | [3] | [4]

Nc1ccn([C@H]2CC[C@@H](CO)O2)c(=O)n1
inactive: [1] | [2] | [3] | [4]

Cc1nnc(C(=O)NC(C)(C)c2nc(C(=O)NCc3ccc(F)cc3)c(O)c(=O)n2C)o1
inactive: [1] | [2] | [3] | [4]

COC(=O)C1=C(C)NC(C)=C(C(=O)O[C@@H]2CCCN(Cc3ccccc3)C2)[C@@H]1c1cccc([N+](=O)[O-])c1
inactive: [1] | [2] | [3] | [4]

CC(=O)Nc1cccc(O)c1
inactive: [1] | [2] | [3] | [4]

Cc1ccc(O)cc1
inactive: [1] | [2] | [3] | [4]

CC(=O)Oc1ccc2c(c1)CC[C@@H]1[C@@H]2CC[C@]2(C)[C@@H](O)CC[C@@H]12
inactive: [1] | [2] | [3] | [4]

CN(Cc1cc(Br)cc(Br)c1N)C1CCCCC1
inactive: [1] | [2] | [3] | [4]

C[C@@H]1CCC[C@H](C)N1CCCC(O)(c1ccccc1)c1ccccn1 (stereo not given in full)
inactive: [1] | [2] | [3] | [4]

O=C(CCN1CCN2CCCC2C1)N1c2ccccc2Sc2ccc(Cl)cc21 (stereo not given)
inactive: [1] | [2] | [3] | [4]

CC(=O)OCC(=O)[C@@]1(O)CCC2C3CCC4=CC(=O)CC[C@]4(C)C3[C@@H](O)C[C@@]21C (stereo not given in full)
inactive: [1] | [2] | [3] | [4]

O=C1C(c2[nH]c3ccccc3c2O)=Nc2ccccc21
inactive: [1] | [2] | [3] | [4]

C[C@H]1COc2c(C3(N)CC3)c(F)cc3c(=O)c(C(=O)O)cn1c23
inactive: [1] | [2] | [3] | [4]

CO/N=C(\C(=O)O)c1csc(NC(=O)CCl)n1
inactive: [1] | [2] | [3] | [4]

CCCCC1(COC(=O)CCC(=O)O)C(=O)N(c2ccccc2)N(c2ccccc2)C1=O
inactive: [1] | [2] | [3] | [4]

O=C(O)CCC(=O)Nc1ccc(S(=O)(=O)Nc2nccs2)cc1
inactive: [1] | [2] | [3] | [4]

O=C(COc1ccc(Cl)cc1)N1CCN(Cc2ccc3c(c2)OCO3)CC1
inactive: [1] | [2] | [3] | [4]

CO/N=C(/C(=O)N[C@@H]1C(=O)N2C(C(=O)O)=C(Cn3nnc(C)n3)CS[C@H]12)c1csc(N)n1
inactive: [1] | [2] | [3] | [4]

Cc1ccc(Nc2c(F)cccc2Cl)c(CC(=O)O)c1
inactive: [1] | [2] | [3] | [4]

CC1=C(C(=O)O)N2C(=O)[C@@H](NC(=O)[C@H](N)C3=CCC=CC3)[C@H]2SC1
inactive: [1] | [2] | [3] | [4]

COC1=C(OC)C(=O)C(CCCCCCCCCCO)=C(C)C1=O
inactive: [1] | [2] | [3] | [4]

CCN(CC)CC(=O)Nc1c(C)cccc1C
inactive: [1] | [2] | [3] | [4]

CC1(C)OC(=O)Nc2ccc(Br)cc21
inactive: [1] | [2] | [3] | [4]

COc1ccc(CCC(C)=O)cc1
inactive: [1] | [2] | [3] | [4]

O=C(O)/C=C/c1ccc(Cn2ccnc2)cc1
inactive: [1] | [2] | [3] | [4]

O=C1CC2(CCCC2)CC(=O)N1CCNCC1COc2ccccc2O1 (stereo not given)
inactive: [1] | [2] | [3] | [4]

CC(=O)Nc1ccn(C2COC(COC(=O)c3ccccc3)O2)c(=O)n1 (stereo not given)
inactive: [1] | [2] | [3] | [4]

CC(O)COc1ccccc1 (stereo not given)
inactive: [1] | [2] | [3] | [4]

O=C(c1ccc(F)cc1)C1CCN(CCn2c(=S)[nH]c3ccccc3c2=O)CC1
inactive: [1] | [2] | [3] | [4]

OC(CN1CCC(Cc2ccc(F)cc2)CC1)c1ccc(Cl)cc1 (stereo not given)
inactive: [1] | [2] | [3] | [4]

COc1ccc(S(=O)(=O)N2c3ccc(Cl)cc3[C@@](O)(c3ccccc3Cl)[C@H]2C(=O)N2CCC[C@@H]2C(N)=O)cc1OC
inactive: [1] | [2] | [3] | [4]

NC(=O)CCCCC1CCSS1 (stereo not given)
inactive: [1] | [2] | [3] | [4]

— PubChem BioAssay (NCATS)
